LMP1 NFkB inh: reduces LMP1-driven NF-kappaB luciferase signal. inhibition, % at 12.5 µM. AID 504558. 0.69% of 350,000 active. LMP1-induced NF-kappaB luciferase reporter cells, luminescence; in the data active = inhibition above about 41%;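 also: 0% = neutral control wells and 100% = reference inhibitor control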
TRPM1 prom inh: reduces MITF-dependent TRPM1 promoter luciferase signal. 0.83% of 330,000 active. AID 488899. SK-MEL-5 TRPM1 promoter luciferase, 24 h. inhibition, % at 12.5 µM;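 active = mean inhibition across replicates of 60% or more, whatever share of single replicates reaches that level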
697 NFkB inh: lowers PMA/ionomycin-induced NF-kB signal in 697 B cells. 697 B-cell NF-kB luciferase reporter, 16 h. inhibition, % at 4 µM. 0.33% of 330,000 active; in the data active = inhibition above about 35%
Jurkat NFkB inh: lowers PMA/ionomycin-induced NF-kB signal in Jurkat cells; PMA/ionomycin-induced NF-kB luciferase reporter, luminescence; inhibition, % at 4 µM; 0.53% of 330,000 active; in the data active = inhibition above about 50%
Gli-Sufu antag: Gli-Sufu pathway antagonism. 0.74% of 340,000 active. inhibition, % at 5 µM. Sufu-KO-LIGHT fibroblasts, Gli luciferase reporter luminescence;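 active = inhibition above about 55%, limit read from the data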;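 also: 0% = DMSO-treated cells and 100% = wells with medium but no cells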
Shn3 inh set2: inhibitors of Schnurri-3 3'UTR reporter in osteoblasts; Clone20 osteoblast Shn3 3'UTR firefly luciferase, 24 h; inhibition, % at 12.5 µM; 0.52% of 360,000 active;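 active = mean inhibition of at least 75% with every replicate also reaching 75%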;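 also: 0% = median of neutral control wells and 100% = pilot-screen positive control compound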
Jurkat NFkB conf: inhibitors of the PMA/ionomycin-induced NF-kB reporter in Jurkat cells, retest; shares compounds with Jurkat NFkB inh; Jurkat NF-kB luciferase, 16 h; inhibition, % at 4 µM; 27% of 2,700 active; AID 435020;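 active = inhibition reaching about 45% at 4 µM in either replicate, limit read from the data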;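 also: plate controls were PMA/ionomycin stimulated DMSO wells for no effect and unstimulated DMSO wells for full effect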
697 NFkB conf: inhibitors of the PMA/ionomycin-induced NF-kB reporter in 697 B cells, retest. 697 B-cell NF-kB luciferase, 16 h. AID 449746. shares compounds with 697 NFkB inh. inhibition, % at 4 µM. 35% of 2,000 active; in the data active = inhibition mostly above about 28%, no sharp cut-off; inactive = mostly below about 22%
Gli-Sufu confirm: confirmation of Gli-SUFU pathway antagonists; shares compounds with Gli-Sufu antag; Sufu-KO-LIGHT cells, Gli luciferase reporter, luminescence; inhibition, % at 5 µM; 40% of 2,500 active;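 active = mean inhibition at 5 µM reaching about 45%, limit read from the data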;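 also: plate controls were DMSO-treated cells for no effect and wells lacking cells for full effect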
Gli cytotox: cytotoxicity counter-screen for Gli-SUFU antagonists; 32% of 2,500 active; shares compounds with Gli-Sufu antag; Sufu-KO-LIGHT cells cytotoxicity, ATP luminescence; cytotoxicity, % at 5 µM;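 active = mean cytotoxicity at 5 µM above about 25%, limit read from the data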;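 also: cells exposed to compound overnight for roughly 16 to 18 hours; plate controls were DMSO wells with cells for no effect and medium without cells for full effect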
Wnt3a cs: counter-screen for Gli-SUFU antagonists: Wnt3a reporter inhibition. shares compounds with Gli-Sufu antag. Wnt-LIGHT cells, Wnt3a-driven luciferase reporter, luminescence. inhibition, % at 6.25 µM. 20% of 2,500 active. AID 651995;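 active = mean inhibition above about 25%, limit read from the data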
* = called active by the depositor; · = not tested or not shown. This is a sample that favours compounds with a hit; in the whole collection about 2.3% have one here.

SMILES | LMP1 NFkB inh | TRPM1 prom inh | 697 NFkB inh | Jurkat NFkB inh | Gli-Sufu antag | Shn3 inh set2 | Jurkat NFkB conf | 697 NFkB conf | others
Nc1ccccc1C(=O)OCCOc1ccccc1 | -14.0 | -76.3 | -265.6 | -155.1 | -119.6 | -9.8 | -143.2 | -279.2
CC(C)(C)n1cc(C(=O)c2ccc3ccccc3c2O)cn1 | -26.5 | -12.5 | -304.9 | -180.5 | 8.6 | 13.8 | -46.5 | -295.1
NC(=O)CSc1nnc([C@@H](N)Cc2c[nH]c3ccccc23)o1 | -4.2 | 10.8 | 6.9 | -6.2 | 3.4 | 0.7 | · | ·
CCCCOC(=O)COc1cc(C)cc2oc(=O)c3c(c12)CCC3 | 2.6 | 5.3 | -7.9 | -1.6 | 2.6 | 0.0 | · | ·
N#CC1(c2ccccc2)CCN(C2CC(=O)N(c3ccc4c(c3)OCO4)C2=O)CC1 (centres undefined) | -8.3 | -1.3 | -9.5 | 1.7 | -2.7 | -3.9 | · | ·
CC1=CC(=O)NP(=O)(Oc2ccc3ccccc3c2)N1 (centres undefined) | -8.2 | 12.2 | 10.0 | -1.2 | 35.9 | 1.9 | · | ·
Cn1cccc1/C=C1\C(=O)NC(=O)N(Cc2ccccc2)C1=O | 13.7 | 23.7 | -65.6 | 40.0 | 38.8 | -41.6 | · | ·
COc1ccccc1NC(=O)COC(=O)c1cn(C)c2ccccc12 | -0.2 | -1.1 | -1.4 | -17.5 | 2.8 | 21.6 | · | ·
COc1cc2c(c(OC)c1OC)-c1ccc(O)cc1[C@@H](NC(C)=O)CC2 | 8.5 | 65.1* | -487.4 | 77.2* | 38.4 | 21.2 | 64.1* | -201.2
C/C=C(\C)C(=O)OC1C(C)=C2C(C1OC(=O)CCCCC)C(C)(OC(C)=O)CC(OC(=O)CCC)C1(O)C2OC(=O)C1(C)O (centres undefined) | · | · | -262.5 | 11.6 | · | · | · | -296.1
Cn1cnc([N+](=O)[O-])c1Sc1ccc([N+](=O)[O-])cc1 | -2.3 | 14.3 | 36.2* | 20.3 | 10.2 | -32.2 | · | 42.8*
COC(=O)C1=C(c2ccc(OCc3ccccc3)cc2)C[C@@H]2CC[C@H]1N2C(=O)NCc1ccc(N(C)C)cc1 | 4.2 | 10.4 | -30.4 | 29.6 | 31.3 | 24.2 | · | ·
O=C1/C(=C/c2ccccc2)C[C@@]2(O)[C@H]3Cc4ccc(O)c5c4[C@@]2(CCN3CC2CC2)C1O5 (some centres undefined) | 19.8 | 108.7* | 54.6* | 84.5* | -16.4 | 95.2* | 46.8 | 49.5*
CC(C)(C)c1cc(C=C(C#N)C#N)cc(C(C)(C)C)c1O | 23.6 | 83.7* | -290.4 | 55.5* | 87.8* | 92.8* | 72.8* | -105.5
Cc1cccc(OCC(=O)N2CCN(Cc3ccc4c(c3)OCO4)CC2)c1 | 1.0 | 17.3 | -12.6 | 13.0 | 0.7 | 21.0 | · | ·
Oc1ccc2c3c1OC1c4[nH]c5ccccc5c4C[C@@]4(O)C(C2)N(CC2CC2)CC[C@]314 (some centres undefined) | 1.3 | -14.0 | 31.1 | 13.1 | 8.8 | -6.9 | · | ·
C[n+]1c(-c2ccccc2)c2cc(N)ccc2c2ccc(N)cc21 | -0.3 | 61.6* | 57.7* | 66.5* | -9.6 | 67.4 | 61.9* | 54.5*
C=CC[C@@H](CC/C=C/C=C/CC/C=C\[C@@H]1CSC([C@@H]2C[C@@H]2C)=N1)OC | 14.4 | 67.4* | -325.4 | 74.5* | 47.2 | 13.8 | 52.2* | -144.4
Oc1ccc2c3c1OC1C(O)CC[C@@]4(O)[C@@H](C2)N(CC2CCC2)CC[C@]314 (some centres undefined) | · | · | -3.3 | 6.5 | · | · | · | ·
COc1ccc(-c2cc(=NCC(=O)O)c3ccccc3o2)cc1 | -24.2 | -4.4 | -63.0 | -78.2 | -9.6 | -63.4 | · | ·
CCC(C)n1c(O)c(C=NCC2CCCO2)c(=O)[nH]c1=S (centres undefined) | 4.2 | 13.5 | 4.2 | -14.1 | 5.5 | -2.4 | · | ·
C=CCOC(=O)COc1cc(C)cc2oc(=O)c3c(c12)CCC3 | 8.2 | 1.8 | 40.2* | 13.4 | -1.9 | -7.1 | · | 32.5*
COc1ccc(C[C@H]2NC[C@H](O)[C@H]2OC(C)=O)cc1 | 90.6* | 82.9* | 100.4* | 99.6* | 86.6* | 93.9* | 99.3* | 94.1* | Gli-Sufu confirm=91.8*;Gli cytotox=75.0*;Wnt3a cs=103.5*
CCOc1ccc(-n2c(-c3ccoc3)nc3ccccc3c2=O)cc1 | -3.2 | -5.0 | -13.6 | -3.8 | 2.2 | -0.5 | · | ·
CC(C)(O)/C=C/C(=O)[C@](C)(O)C1[C@H](O)C[C@@]2(C)C3CC=C4C(C[C@H](O)[C@@H](O)C4(C)C)[C@]3(C)C(=O)C[C@]12C (some centres undefined) | 26.9 | 70.7* | 41.4* | 62.4* | 72.4* | 46.0 | 14.9 | 50.2*
SMILES | LMP1 NFkB inh | TRPM1 prom inh | 697 NFkB inh | Jurkat NFkB inh | Gli-Sufu antag | Shn3 inh set2 | Jurkat NFkB conf | 697 NFkB conf | others
O=C(Cc1c[nH]c2ccccc12)NNCc1ccc(N(CCCl)CCCl)cc1 | 31.9 | 26.9 | · | · | 16.4 | 5.6 | · | ·
COc1ccc(C2=NCc3nnc(C)n3-c3ccc(Cl)cc32)cc1Cl | -0.7 | -0.7 | 44.9* | -31.2 | 32.1 | -1.0 | · | 35.4*
N#CCCn1cc(C(=O)O)c(-c2cccc([N+](=O)[O-])c2)n1 | 3.9 | 1.1 | 19.1 | 4.6 | -2.4 | 0.9 | · | ·
CCOc1ccc(-c2c(C)n(-c3ccc(OCC)cc3)c3[n+]2CCCCC3)cc1 | 34.6 | 76.2* | 48.1* | 100.3* | 88.2* | 88.1* | 78.8* | 59.5*
CNC(=O)c1cccn(Cc2ccc(C(F)(F)F)cc2)c1=O | -18.2 | 7.2 | 49.9* | 5.7 | 41.8 | -0.9 | · | 61.2*
CC(=O)N1N=C(c2c(O)n(C)c(=O)n(C)c2=O)CC1c1ccccc1 (centres undefined) | 9.1 | -17.0 | 20.0 | 5.2 | -4.0 | -20.6 | · | ·
C=C1C(O)[C@@H]2O[C@]3(CC[C@H](/C=C/C(C)[C@@H]4CC(C)=CC5(O[C@H](C[C@@](C)(O)C(=O)O)CCC5O)O4)O3)CC[C@H]2O[C@@H]1C(O)CC(C)[C@H]1OC2(CCCCO2)CCC1C (some centres undefined) | · | · | 100.3* | 101.0* | 93.0* | · | 99.0* | 79.2*
COC1=CC(=O)[C@]2(C=C1OC)OC[C@@H]1Oc3c(ccc4c3C=CC(C)(C)O4)C(=O)[C@@H]12 | · | · | 77.5* | 52.4* | 84.6* | · | 74.2* | 87.0*
